The panel holds about 83,000 compounds, 20% with a hit somewhere; the sample as a whole holds those more often.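 Each cell line was grown in a 96-well plate and treated with one concentration of compound for 48 hours. Values below 10 were considered active.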 Values without a mark were called inactive. Calls of active or inactive are those of the source.

Assay in all cases: NCI-60 one-dose screen, 48 h (100 = growth as untreated, 0 = no growth, -100 = all killed)
Conditions in all cases: 10 µM unless noted

In assay [1] the test system is NCI-H23 lung.
The test system of assay [2] is NCI-H226 lung.
Assay [3] has as its system NCI-H322M lung.
Assay [4] relates to HOP-62 NSCLC.
The test system of assay [5] is NCI-H460 lung.
The test system of assay [6] is HOP-92 NSCLC.
Assay [7] relates to NCI-H522 lung.
Assay [8] relates to A549/ATCC NSCLC.
Assay [9] concerns 786-0 renal.
Assay [10] concerns COLO 205 colon.
In assay [11] the test system is DU-145 prostate.
For assay [12], the system named is K-562 leukemia.
The subject of assay [13] is MALME-3M melanoma.
Assay [14] relates to MDA-MB-231 breast.
For assay [15], the system named is RXF 393 renal.
In assay [16] the test system is SF-268 CNS.
Assay [17] relates to SF-295 CNS.
The test system of assay [18] is SF-539 CNS.
Assay [19] relates to UACC-257 melanoma.
Assay [20] relates to M14 melanoma.

Take `CCOC(=O)NC(=S)n1oc(=O)c2ccccc21`: the growth is 97.7% in assay [1]; 102% in [2]; 98.8% in assay [3]; 99.4% in assay [4]; 101% in assay [5]; 86.2% in assay [6]. For the same compound, the growth in assay [7] was 99.3%; in assay [8], 103%; in [9] it was 111%; in assay [10] it was 103%; in [11], 106%; in assay [12] it was 112%. Moreover, the growth was 95.4% in assay [13]; 96.8% in assay [14]; 111% in [15]; 96.1% in assay [16]; 103% in assay [17]; 95.6% in assay [18]. Also, the growth in [19] is 105%; in [20], 104%.
For `Nc1ncccc1O`, the growth in assay [1] is 78%; in assay [2], 94.1%; in [3] it was 98.8%; in [4], 99.5%; in assay [5], 49.3%; in assay [6] it was 105%. The growth in [7] is 61.4%; in assay [8], 77.9%; in assay [9], 111%; in assay [10], 92.6%; in assay [11], 22.8%; in assay [12] it was 67.6%. Further, the growth in assay [13] is 131%; in [14], 117%; in [15] it was 76.1%; in assay [16] it was 96%; in assay [17], 82.4%; in assay [18] it was 106%. Also, the growth was 91.3% in assay [19] and 102% in [20].
As to `CCOC(=O)c1cnn(CC(C)O)c1NC(=O)NCc1cccc(F)c1` (stereo not given), the growth in assay [1] is 97.5%; in assay [2] it was 103%; in assay [3] it was 97.7%; in assay [4] it was 100%; in [5], 105%; in assay [6] it was 68%. The growth in assay [7] was 66%; in [8] it was 100%; in assay [9], 95.1%; in assay [10], 118%; in [11] it was 96.7%; in assay [12], 81.1%. The growth was 99.2% in [13]; 106% in [14]; 111% in assay [15]; 101% in assay [16]; 99.9% in [17]; 98.2% in assay [18]. The growth in assay [19] was 99.7%; in assay [20], 83.2%.
As for `CS(=O)(=O)Nc1cc(-c2ccc3ncnc(Nc4ccc(OCc5ccccn5)c(Cl)c4)c3c2)cnc1Cl`, the growth in assay [1] was -8.13% (active); in assay [2], 21.2%; in [3], 9.88% (active); in assay [4], 15.3%; in assay [5] it was 9.64% (active); in assay [6], -6.05% (active). Besides, the growth in [7] was -18.3% (active); in [8] it was 11.8%; in assay [9] it was 22.2%; in assay [10] it was -90.9% (active); in [11] it was 16.5%; in [12], 21.1%. Besides, the growth is -35.7% (active) in assay [13]; 2.29% (active) in assay [14]; -31.4% (active) in assay [15]; 10.9% in assay [16]; -2.49% (active) in [17]; -11.7% (active) in assay [18]. For the same compound, the growth in [19] is 14.3%; in assay [20], 30%.
As to `COc1cc2c(c(OC)c1OC)C(=O)CC(c1cccc(C(=O)Nc3ccc(C#N)cc3)c1)O2` (stereo not given), the growth is 78.7% in [1]; 46.9% in [2]; 90.8% in assay [3]; 91.5% in [4]; 89.3% in assay [5]; 64.6% in assay [6]. Further, the growth in assay [7] was 46.8%; in [8], 87.4%; in assay [9], 90.4%; in assay [10], 85.8%; in assay [11], 88%; in [12], 42.2%. Besides, the growth in assay [13] is 96.9%; in assay [14], 73.5%; in [15] it was 99.7%; in assay [16], 88.9%; in assay [17], 77%; in assay [18] it was 93%. Also, the growth in assay [19] is 82.4%; in [20], 72.1%.
As for `N#Cc1ccc(/C=C/c2cn(-c3ccccc3)nc2-c2cccc([N+](=O)[O-])c2)cc1`, the growth in assay [1] is 56.4%; in [2] it was 6.28% (active); in [3], 62.9%; in assay [4], 37.8%; in [5] it was 40.1%; in assay [6], 74.6%. The growth in [7] was 20.1%; in assay [8], 49.5%; in assay [9], 58.7%; in assay [10] it was 83.6%; in [11], 59.5%; in assay [12] it was 61.2%. The growth was 50.3% in assay [13]; 36.1% in assay [14]; 67.1% in [15]; 56.5% in assay [16]; 62.5% in assay [17]; 65.7% in assay [18]. Further, the growth was 70.2% in assay [19] and 68.8% in assay [20].
For the compound `O=C(Oc1ccc2c(c1)sc1nc(-c3ccccc3)[nH]c(=O)c12)C(F)(F)F`, the growth in [1] is 52.8%; in [2] it was 58.3%; in [3], 56.3%; in assay [4], 39.3%; in assay [5] it was 13%; in assay [6] it was 54.1%. Besides, the growth is 25.1% in assay [7]; 28.3% in [8]; 51% in [9]; 88.3% in [10]; 44.2% in [11]; 15.3% in assay [12]. The growth was 33.3% in [13]; 61.4% in [14]; 43.8% in assay [15]; 44% in assay [16]; 51.9% in [17]; 27.9% in assay [18]. In addition, the growth was 49.1% in [19] and 4.5% (active) in [20].
On to `O=C1CCCC1[n+]1ccccc1` (stereo not given), for which the growth was 108% in [1]; 105% in assay [2]; 93.6% in [3]; 80.8% in assay [4]; 111% in [5]; 97.4% in [6]. Besides, the growth in [7] is 62.1%; in assay [8], 72.3%; in assay [9] it was 82.2%; in [10] it was 86.1%; in assay [11], 105%; in assay [12], 108%. Also, the growth in assay [13] is 89.9%; in assay [14] it was 105%; in assay [15], 121%; in assay [16] it was 95.2%; in assay [17], 95.1%; in [18], 82.6%. In addition, the growth in assay [19] is 79.2%; in assay [20] it was 95%.

The values above are taken from PubChem BioAssay (NCI).
